Assay results published in PubChem BioAssay (NCI).
Compounds without any hit were thinned out: in the full panel of roughly 83,000, 20% have a hit.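 In brief: 96-well plates, 48 h treatment, single concentration, percent growth endpoint.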 Unmarked numbers belong to inactive results. Active and inactive are the calls of the source. How the source made its calls: active means growth percent below 10; inactive means the rest.

What was measured:
Experiment in all cases: NCI-60 one-dose screen, 48 h (100 = growth as untreated, 0 = no growth, -100 = all killed)
Conditions in all cases: 10 µM unless noted
[1] = test system: DU-145 prostate
[2] = test system: K-562 leukemia
[3] = test system: MALME-3M melanoma
[4] = test system: MDA-MB-231 breast
[5] = test system: RXF 393 renal
[6] = test system: SF-268 CNS
[7] = test system: SF-295 CNS
[8] = test system: SF-539 CNS
[9] = test system: UACC-257 melanoma
[10] = test system: M14 melanoma
[11] = test system: HCT-15 colon
[12] = test system: HT29 colon
[13] = test system: SNB-75 CNS
[14] = test system: SNB-19 CNS
[15] = test system: SK-MEL-5 melanoma
[16] = test system: UACC-62 melanoma
[17] = test system: LOX IMVI melanoma
[18] = test system: SK-MEL-28 melanoma
[19] = test system: U251 CNS
[20] = test system: PC-3 prostate

Row | SMILES | growth [1] | growth [2] | growth [3] | growth [4] | growth [5] | growth [6] | growth [7] | growth [8] | growth [9] | growth [10] | growth [11] | growth [12] [%] | growth [13] | growth [14] [%] | growth [15] | growth [16] | growth [17] | growth [18] | growth [19] | growth [20]
1 | CC(C)(C)n1cc(-c2ccnc(NCCNS(=O)(=O)c3ccc(O)cc3)c2)c(-c2cccc(O)c2)n1 | 106% | 56.1% | 96.9% | 111% | 108% | 94.4% | 101% | 95.3% | 99.1% | 110% | 107% | 76.9 | 74.4% | 98.5 | 79.7% | 101% | 106% | 98.9% | – | –
2 | Cc1ccc(S(=O)(=O)N2CCC(=O)c3ccccc32)cc1 | 62% | 40.2% | 84.9% | 72.9% | 61% | 80.2% | 86.6% | 55.1% | 77.8% | 62% | 42.9% | – | 42.8% | 69.4 | 63.3% | 67.7% | 76.4% | 80.3% | 49.4% | 74.8%
3 | COc1cccc(NCc2nnc(Nc3ccc(Cl)cc3)c3ccccc23)c1 | 8.3% (active) | 2.2% (active) | -22% (active) | -27.1% (active) | -11.6% (active) | 2.52% (active) | -22.6% (active) | -10.2% (active) | -39.7% (active) | -15.7% (active) | -18.1% (active) | – | -6.06% (active) | 17.8 | -98.5% (active) | -29.2% (active) | -58.7% (active) | -16.1% (active) | -56.2% (active) | -13.6% (active)
4 | NC(=O)c1cccc([C@@H]2O[C@H](CO)[C@@H](O)[C@H]2O)c1 | 66.5% | 27% | 103% | 55.5% | 73.3% | 48% | 65.7% | 14.4% | 97.7% | 17.1% | 12.8% | – | 9.91% (active) | 54.2 | 97.4% | 88.6% | 91.5% | 62.1% | 41.1% | 47.8%
5 | S=C(c1ccc2c(c1)OCO2)N1CCN(c2cccc(Cl)c2)CC1 | -0.195% (active) | 29% | 40.7% | 36.2% | 42.1% | 41% | 9.3% (active) | -4.83% (active) | 54% | 13.5% | 24.1% | – | 12.5% | 40.4 | -10.8% (active) | 25.4% | 45.4% | 53.5% | 28.5% | 15.9%
6 | CCOc1c(OC)cc2c(c1O)C(=O)N[C@@H]1[C@@H](O)[C@@H](O)[C@H](O)C[C@@H]21 | 109% | 91.2% | 102% | 106% | 109% | 102% | 102% | 97.7% | 100% | 105% | 102% | 100 | 93.5% | 99 | 101% | 93.1% | 98.1% | – | – | –
7 | CCN1CCN(CC(=O)Nc2ccc(-c3cn4c(n3)sc3cc(Oc5ccnc(C(=O)NC)c5)ccc34)cc2)CC1 | 105% | -11.1% (active) | 87.7% | 85.1% | 69.2% | 87.2% | 65.4% | 65.4% | 96.2% | 73.8% | 77.3% | – | 82.9% | 98.6 | 88.3% | 66.9% | -80.4% (active) | 74.6% | 64.8% | 65.8%
8 | CCN1C(=O)N(CC)C2C1NN=c1s/c(=C\c3ccc(C(F)(F)F)cc3)c(=O)n12 (centres undefined) | 6.72% (active) | 7.4% (active) | 49.5% | 9% (active) | 24.1% | 53.5% | 14.1% | -21.6% (active) | 48.9% | 6.9% (active) | 9.86% (active) | – | 15% | 24 | 6.27% (active) | 30.9% | 17.4% | 55.8% | 6.65% (active) | 22.6%
